Source: PubChem
Peg3 prom inh: Peg3 promoter activity inhibition | AID 588405 | 360,000 compounds, 1.7% hits | HeLa PEG-Prom luciferase reporter, luminescence, overnight | inhibition, % at 20 µM;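 active = inhibition of at least 50% at 20 µM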
KKLEB tox: counter-screen for CF NF-kB inhibitors: cytotoxicity; 360,000 compounds, 0.36% hits; activity change (cytotoxicity), % at 5 µM; KKLEB CF airway cells viability, ATPlite luminescence, overnight; hits give low values; cells stimulated with P. aeruginosa culture filtrate;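 active = corrected activity change at or below -50% at 5 µM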
TRPM1 prom inh: MITF TRPM1 promoter inhibition in SK-MEL-5 cells. SK-MEL-5 TRPM1 promoter luciferase, 24 h. inhibition, % at 12.5 µM. 330,000 compounds, 0.83% hits. AID 488899;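 active = mean inhibition across replicates of 60% or more, whatever share of single replicates reaches that level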
HIF-2a inh: inhibitors of HIF-2a | inhibition, % at 18.8 µM | 360,000 compounds, 0.72% hits | AID 624352 | 786-0 RCC cells HIF-2a reporter, luciferase luminescence, overnight;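 active = inhibition of the luminescence signal of 40% or more relative to plate controls, in a single-dose primary screen at 18.75 µM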
ABHD5 PLIN5 PPI: inhibitors of human ABHD5-perilipin-5 interaction. AID 602281. Q00G26+Q8WTS1. inhibition, % at 4 µM. 360,000 compounds, 0.78% hits. Split G. princeps luciferase complementation, luminescence, 4 h;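 active = inhibition above the mean inhibition across every tested compound plus 3 SD, cut at about 22% in these data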
CF NFkB block: blocks PAF-induced NF-kB reporter in cystic fibrosis cells; KKLEB NF-kB-GFP reporter, GFP fluorescence overnight; inhibition, % at 5 µM; AID 588850; 360,000 compounds, 0.86% hits;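 active = at least 50% inhibition at 5 µM, scaled per plate between neutral and stimulator controls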;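 note: PAF is a Pseudomonas aeruginosa culture filtrate used as stimulus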
ABHD5-PLIN5 conf: ABHD5-PLIN5 interaction inhibition, confirmed | shares compounds with ABHD5 PLIN5 PPI | biochemical ABHD5-PLIN5 interaction, luminescence | inhibition, % at 4 µM | 2,200 compounds, 67% hits | AID 651612; in the data active = inhibition above about 23%
HNF4 counter: HNF4 split-luciferase signal hit, counter-screen; shares compounds with ABHD5 PLIN5 PPI; HNF4 dimerization, luminescence, biochemical; inhibition, % at 4 µM; 2,200 compounds, 77% hits;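 active = mean inhibition across replicate wells exceeding the computed hit threshold, cut at about 13% in these data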;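 note: light from luciferase halves that rejoin when HNF4 fusion proteins dimerize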
Target sequence (P41235 whole entry, looked up, the tested form may be a part): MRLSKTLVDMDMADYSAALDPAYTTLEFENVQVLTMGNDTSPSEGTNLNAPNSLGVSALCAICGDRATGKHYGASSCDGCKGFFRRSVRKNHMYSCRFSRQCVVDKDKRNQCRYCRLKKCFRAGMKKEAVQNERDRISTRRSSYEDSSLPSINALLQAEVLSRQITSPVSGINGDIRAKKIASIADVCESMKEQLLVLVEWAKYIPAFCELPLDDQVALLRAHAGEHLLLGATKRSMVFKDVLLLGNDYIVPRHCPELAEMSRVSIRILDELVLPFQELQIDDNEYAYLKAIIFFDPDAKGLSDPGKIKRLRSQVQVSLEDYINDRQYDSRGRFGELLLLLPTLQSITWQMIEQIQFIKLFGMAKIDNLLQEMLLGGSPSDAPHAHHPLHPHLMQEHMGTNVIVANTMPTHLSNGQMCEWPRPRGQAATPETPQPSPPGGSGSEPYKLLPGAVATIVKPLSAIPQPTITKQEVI
Of the large screens only hits and unclear results are named; the others gave an inactive call (follow-up assays come after a bar, where shown); ! = not active in a repeat. This is a sample that favours compounds with a hit; in the whole collection about 3% have one here.

CCCOC(=O)Cn1cnc2scc(-c3ccc(OC)cc3)c2c1=O	none
Cc1cc2occ(CC(=O)N(CC(C)C)c3c(N)n(Cc4ccccc4)c(=O)[nH]c3=O)c2cc1C	none
CC(=O)N(c1ccccc1Cl)S(=O)(=O)c1ccc(Cl)cc1	none
O=C(/C(=C/c1ccccc1)n1cncn1)c1ccc(Cl)cc1Cl	ABHD5 PLIN5 PPI 33.4 | ABHD5-PLIN5 conf 89.7 | HNF4 counter 57.1
COc1cccc(Nc2nc(C(N)COCc3ccccc3)cs2)n1 (stereo not given)	none (no result: TRPM1 prom inh)
CCN(Cc1ccccc1)c1ccc(/C=C(\C#N)c2ccccn2)cc1	none
O=C(Nc1nnc(COc2ccccc2F)s1)Nc1ccccc1F	none
Cc1cc(O)c(-c2cc(O)c(C)cc2O)cc1O	Peg3 prom inh 69.6, ABHD5 PLIN5 PPI 43.6 | ABHD5-PLIN5 conf 37.4 | HNF4 counter 86.6
Cc1cn([C@@H](CCCCNC(=O)OC(C)(C)C)C(=O)NCCCCCCCCCCC(=O)N2CCN(C(=O)OC(C)(C)C)CC2)nn1	Peg3 prom inh 84, TRPM1 prom inh 65, ABHD5 PLIN5 PPI 24 | ABHD5-PLIN5 conf inactive | HNF4 counter inactive
CC(C)c1ccc(C2C3=C(CC(C)(C)CC3=O)NC3=C2C(=O)c2ccccc23)cc1 (stereo not given)	ABHD5 PLIN5 PPI 29.3 | ABHD5-PLIN5 conf 42.5 | HNF4 counter 62.7
COc1nc(NC(C)C)nc(N(C#N)CN2C(=O)c3ccccc3S2(=O)=O)n1	ABHD5 PLIN5 PPI 26.4 | ABHD5-PLIN5 conf 28.9 | HNF4 counter 26.0
Cn1c(N2CCCC2)nc2c1c(=O)[nH]c(=O)n2C	none
CCCCC[C@@H](/C=C/C1C(=O)C=C[C@H]1C/C=C\CCCC(=O)OC)OC(C)=O (stereo not given in full)	Peg3 prom inh 81, TRPM1 prom inh 68, ABHD5 PLIN5 PPI 28 | ABHD5-PLIN5 conf 42 | HNF4 counter 63
Fc1ccc(CSc2nnc(-c3ccncc3)o2)cc1	none
Cc1ccc(S(=O)(=O)N2CCOC23CCN(S(=O)(=O)c2c(C)cc(C)cc2C)CC3)cc1	none
COc1cc(N=c2ssnc2Cl)c(OC)cc1Cl	ABHD5 PLIN5 PPI 41.2! | ABHD5-PLIN5 conf 74.4 | HNF4 counter 105.7
CN(C(=O)CSc1nc2sc3c(c2c(=O)n1C)CCC3)C1CCS(=O)(=O)C1 (stereo not given)	none
CCOC(=O)/C=C/S(=O)(=O)c1ccc(NC(C)=O)cc1	Peg3 prom inh 102.5, TRPM1 prom inh 92.2, ABHD5 PLIN5 PPI 77.4, CF NFkB block 90.4 | ABHD5-PLIN5 conf 78.2 | HNF4 counter 108.8
CCc1ccc(Nc2nnc(SC(C)C(=O)NC3CC3)s2)cc1 (stereo not given)	ABHD5 PLIN5 PPI 78 | ABHD5-PLIN5 conf inactive | HNF4 counter inactive
CCN1c2ccccc2NC2N=C(OC)C(c3ccccc3)C21 (stereo not given)	TRPM1 prom inh 87, ABHD5 PLIN5 PPI 48 | ABHD5-PLIN5 conf inactive | HNF4 counter 13
CC(C)c1ccc(N2C=Nc3ccc(C(C)C)cc3C2)cc1	ABHD5 PLIN5 PPI 36.5 | ABHD5-PLIN5 conf 24.2 | HNF4 counter inactive
O=C1CCC(C(=O)N2CCN(c3cnccn3)CC2)CN1CCc1ccc(Cl)cc1 (stereo not given)	none
Cc1cccc(C)c1NC(=O)C(C1CC1)n1c(=O)c(-c2ccco2)nc2ccccc21 (stereo not given)	ABHD5 PLIN5 PPI 61.4 (no result: Peg3 prom inh, KKLEB tox, TRPM1 prom inh, CF NFkB block) | ABHD5-PLIN5 conf 43.5 | HNF4 counter 24.7
Cc1cccc(C)c1NC(=O)C(c1ccncc1)n1c(=O)c(-c2ccco2)nc2ccccc21 (stereo not given)	ABHD5 PLIN5 PPI 56.4 (no result: Peg3 prom inh, KKLEB tox, TRPM1 prom inh, CF NFkB block) | ABHD5-PLIN5 conf 22.7 | HNF4 counter inactive
CSCCC(c1nc2ccccc2[nH]1)n1c(=O)c(-c2ccco2)nc2ccccc21 (stereo not given)	ABHD5 PLIN5 PPI 34.2 (no result: Peg3 prom inh, KKLEB tox, TRPM1 prom inh, CF NFkB block) | ABHD5-PLIN5 conf 34.4 | HNF4 counter 39.7
COc1ccc(-n2c(N)c(C(=O)NCc3ccco3)c3nc4ccccc4nc32)c(OC)c1	ABHD5 PLIN5 PPI 28.9 | ABHD5-PLIN5 conf 50.7 | HNF4 counter 67.5
CC(C)(C)Nc1nc(Cl)nc(N(C#N)CN2C(=O)c3ccccc3S2(=O)=O)n1	ABHD5 PLIN5 PPI 32.9 | ABHD5-PLIN5 conf 29.6 | HNF4 counter 23.9
COC1=Nc2ccccc2N2CCN=C12	none (no result: TRPM1 prom inh)
O=c1c(C(c2ccccc2)c2c(O)nc3n(c2=O)CCS3)c(O)nc2n1CCS2	ABHD5 PLIN5 PPI 25 | ABHD5-PLIN5 conf 56 | HNF4 counter 59
CCC(c1ccccc1)c1noc(CCN(CC)CC)n1 (stereo not given)	ABHD5 PLIN5 PPI 60.2 (no result: TRPM1 prom inh) | ABHD5-PLIN5 conf 72.6 | HNF4 counter 31.9
Cc1cc(-c2cccnc2)c(C#N)c(SCC#N)n1	none
Cc1ccc(NC(=O)c2ccc(S(=O)(=O)N3CCCC3)cc2)nc1	none
COCCC(=O)N1CCC(n2nccc2NC(=O)CCc2ccccc2)CC1	none
CCOC(=O)c1ccccc1NC(=O)COC(=O)CCCOc1ccccc1	none
CN(C)C(=O)COc1ccc(S(=O)(=O)c2ccc(OCC(=O)N(C)C)cc2)cc1	none
COc1ccc(CC(N)c2csc(Nc3ccccn3)n2)cc1 (stereo not given)	none (no result: TRPM1 prom inh)
CCCCn1c(SCC(=O)NCc2ccco2)nnc1-c1ccoc1C	ABHD5 PLIN5 PPI 24 | ABHD5-PLIN5 conf 55 | HNF4 counter 28
COc1ccc2oc(=O)c(C(=O)NCc3ccco3)cc2c1	ABHD5 PLIN5 PPI 34.4 | ABHD5-PLIN5 conf inactive | HNF4 counter inactive
Cc1cccc(C(=O)N2CCC(Cc3ccccc3)CC2)c1[N+](=O)[O-]	none
COc1cc(-c2cc(C(=O)Nc3ccc(N4CCOCC4)cc3)c3ccccc3n2)cc(OC)c1OC	ABHD5 PLIN5 PPI 24 | ABHD5-PLIN5 conf inactive | HNF4 counter inactive
Cc1ccc(CCNC(=O)CC(C)CC2=NS(=O)(=O)c3ccccc3N2)cc1 (stereo not given)	none
CC(C)(C)NC(=O)C(C1CC1)n1c(=O)c(-c2ccco2)nc2ccccc21 (stereo not given)	ABHD5 PLIN5 PPI 50.9 (no result: Peg3 prom inh, KKLEB tox, TRPM1 prom inh, CF NFkB block) | ABHD5-PLIN5 conf 73.0 | HNF4 counter 22.9
O=C(CSc1nnc(COc2ccccc2)n1Cc1ccco1)NCc1ccco1	ABHD5 PLIN5 PPI 37 | ABHD5-PLIN5 conf 44 | HNF4 counter 54
CN(Cc1ccco1)S(=O)(=O)c1nnc(NC(=O)c2ccccc2Cl)s1	ABHD5 PLIN5 PPI 29.5 | ABHD5-PLIN5 conf 45.7 | HNF4 counter 74.2
